Results reported in PubChem BioAssay (NCI).
About 79,000 compounds went through this panel and 15% of them were active in at least one assay; those are over-represented in the sample as a whole. Rule as the data show it: active = growth inhibition above about 70%; inactive = the rest.

Legend:
[1] = NCI Yeast Anticancer Drug Screen. Data for the rad50 strain (AID 155);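 also: 0% = growth of vehicle-only cultures of the same strain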; conditions: S. cerevisiae rad50 strain growth inhibition; at 50.0 µM; stronger effect = higher value
Method in brief: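 DNA repair mutant yeast, compound exposure, growth read-out; inhibition is taken relative to vehicle.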

[2] = NCI Yeast Anticancer Drug Screen. Data for the mec2-1 strain (AID 157); conditions: S. cerevisiae mec2-1 strain, at 50.0 µM, stronger effect = higher value
Method in brief: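 Using mec2-1 yeast: add compound, measure growth, express inhibition versus vehicle-treated cultures.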

[3] = NCI Yeast Anticancer Drug Screen. Data for the sgs1 mgt1 strain (AID 161);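 also: 0% = growth of cultures given vehicle only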; conditions: S. cerevisiae sgs1 mgt1 strain, at 50.0 µM, stronger effect = higher value
Method in brief: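 Percent growth inhibition was derived by comparing compound-exposed mutant yeast with vehicle-exposed cultures. The strain carries alterations in DNA damage repair.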

[4] = NCI Yeast Anticancer Drug Screen. Data for the cln2 rad14 strain (AID 165);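 also: 0% = growth equal to vehicle treated cultures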; conditions: S. cerevisiae cln2 rad14 strain, at 50.0 µM, stronger effect = higher value
Method in brief: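 Yeast strain cln2 rad14, bearing defects in cell cycle control and DNA repair, serves as the test system; values reflect growth inhibition compared with vehicle.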

[5] = NCI Yeast Anticancer Drug Screen. Data for the bub3 strain (AID 167); conditions: S. cerevisiae bub3 mutant strain, at 50.0 µM, stronger effect = higher value
Method in brief: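 In this screen, a yeast mutant lacking normal mitotic checkpoint function is challenged with compound. Relative growth versus vehicle gives the inhibition value.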

[6] = NCI Yeast Anticancer Drug Screen. Data for the mlh1 rad18 strain (AID 175); conditions: S. cerevisiae mlh1 rad18 strain growth inhibition; at 50.0 µM; stronger effect = higher value
Method in brief: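 Steps: expose repair-defective yeast to compound; measure growth; express inhibition against vehicle-treated controls.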

Measured: growth inhibition

O=C(O)c1ccc(-c2ccc(O)cc2)cc1
inactive: [1] 10.8% | [2] 5.85% | [3] 2% | [4] -34% | [5] -6.7% | [6] 9.4%

CCCCCCCCCCCCCCCCN(O)C(=O)c1cnc[nH]1
inactive: [1] 29.8% | [2] 26.6% | [3] 30.2% | [4] 25.4% | [5] 11.1% | [6] 22.6%

CCCCCC/C=C/CCCCCCCC(=O)O
inactive: [1] 3.15% | [2] -25.1% | [3] 5.3% | [4] -9.9% | [5] -1.75% | [6] -16.9%

C/C(=C/CCl)[N+](=O)[O-]
inactive: [1] 36.4% | [2] -10.4% | [3] -4.95% | [4] -7.35% | [5] -8.95% | [6] 14.1%

Cc1cc(C)c(CCl)c(C)c1CCl
inactive: [1] 0.9% | [2] 2% | [3] -9.1% | [4] -57.5% | [5] 5.75% | [6] 10.2%

CC(C)C(NC(=O)C(=O)c1c[nH]c2ccc(Cl)cc12)C(=O)O (configuration not stated)
inactive: [1] -28.9% | [2] -9.55% | [3] -5.7% | [4] -10% | [5] -10.2% | [6] -1.95%

CC(C)(C)CC(C)(C)c1ccc(OCc2ccc(C(F)(F)F)cc2)cc1
inactive: [1] 14.2% | [2] 10.9% | [3] 5.1% | [4] 13.4% | [5] -4.8% | [6] -1.7%

CCNC(=O)OCCN(CCOC(=O)NCC)CCc1ccccc1
inactive: [1] 8.7% | [2] 9.15% | [3] 15.5% | [4] -7.75% | [5] -17.4% | [6] 6.3%

O=C(O)/C(=C\c1cc2c(cc1[N+](=O)[O-])OCO2)c1ccccc1
inactive: [1] 3.8% | [2] -5.35% | [3] 6.8% | [4] -41% | [5] -22.9% | [6] 17.9%

O=C(O)C(CCS)(c1ccccc1)c1ccccc1
inactive: [1] 17.2% | [2] -5.7% | [3] 0.3% | [4] 20.2% | [5] 2.15% | [6] 2%

COc1ccc(NC(C)=O)cc1Br
inactive: [1] -12.8% | [2] -40.5% | [3] -11.1% | [4] -16.8% | [5] -17.6% | [6] -20.9%

[O-]c1on[n+]2c1c(Nc1ccc(Cl)cc1)nc1ccccc12
inactive: [1] -31.1% | [2] -28% | [3] -22.3% | [4] -21.2% | [5] -36.5% | [6] -39.5%

NC(=O)O/N=C/c1ccccn1
inactive: [1] -12.1% | [2] 2.75% | [3] -17.4% | [4] -10% | [5] -2.65% | [6] -6.95%

CCCSc1nc2c(c(=O)n(C)c(=O)n2C)n1C
inactive: [1] 7.85% | [2] 15.2% | [3] 10.2% | [4] -9.3% | [5] 9.15% | [6] 6.5%

O=[N+]([O-])c1ccc(S(=O)(=O)N/N=C/c2cccc3ccccc23)cc1
inactive: [1] 6.6% | [2] -1.25% | [3] 17.1% | [4] -15.8% | [5] -0.3% | [6] 19.8%

Cc1ccccc1-n1c(C)nc(-c2ccccc2)cc1=O
inactive: [1] -23.4% | [2] -47.2% | [3] -4.9% | [4] 15.5% | [5] -9.4% | [6] 2.8%

CC1(c2ccccc2)OCC(c2ccccc2)O1 (configuration not stated)
inactive: [1] -9.2% | [2] -23.2% | [3] -7% | [4] -22% | [5] 12.7% | [6] 10.3%

Cc1noc(NS(=O)(=O)c2ccc(NC(=S)/N=C/C(C(=O)c3ccccc3)=C(\O)c3ccccc3)cc2)c1C
inactive: [1] 10.7% | [2] 0.55% | [3] 18.7% | [4] -7.4% | [5] -5.15% | [6] 13.7%

Cc1cc(C)nc(NS(=O)(=O)c2ccc(NC(=O)c3ccc(Cl)c4c(Nc5ccc(S(=O)(=O)Nc6nc(C)cc(C)n6)cc5)c5ccccc5nc34)cc2)n1
inactive: [1] 28.1% | [2] 41.3% | [3] 27.8% | [4] 34.2% | [5] 27.8% | [6] 30.4%

NS(=O)(=O)c1ccc(N=C2C=CC(=O)C=C2)cc1
inactive: [1] 13.6% | [2] 4.5% | [3] -0.2% | [4] -36.4% | [5] -4.05% | [6] -3.95%

O=C(NCc1cccc2ccccc12)Nc1ccccc1Cl
inactive: [1] 4.9% | [2] 36.1% | [3] 10.3% | [4] -6.55% | [5] 27% | [6] 30%

O=S(=O)(O)c1ccccc1P(c1ccccc1)c1ccccc1
inactive: [1] 17.1% | [2] 17.7% | [3] 8.15% | [4] 36.1% | [5] 17.6% | [6] 14.6%

CCC(C)n1c(C)nc2cc(C(F)(F)F)cc(N)c21 (configuration not stated)
inactive: [1] 20.7% | [2] 18.4% | [3] 8.4% | [4] -31.2% | [5] 11.6% | [6] 15.2%

CC1(C)CCCC/C1=N\Nc1ccc([N+](=O)[O-])cc1[N+](=O)[O-]
inactive: [1] -29.2% | [2] 5.2% | [3] -2.8% | [4] -22.2% | [5] 1.1% | [6] 22.1%

C\C(=C/C(=N/N=C\c1ccccc1O)c1ccccc1)c1ccccc1
inactive: [1] 13.8% | [2] 10.9% | [3] -4.45% | [4] -3.5% | [5] 5.6% | [6] 5.15%

O=C1CC(c2ccc(Cl)cc2)C(=O)O1 (configuration not stated)
inactive: [1] -10.5% | [2] 12% | [3] 1.6% | [4] 3.2% | [5] -23.4% | [6] -15.1%

C=C(C)COC(=O)Nc1cccc(Cl)c1
inactive: [1] 58.9% | [2] -4.15% | [3] 4.7% | [4] 13.4% | [5] 10.2% | [6] 24.9%

C[P+]1(CCc2ccc(Cl)cc2)CC=CC1
inactive: [1] -4.15% | [2] 5.2% | [3] -2.9% | [4] -18.9% | [5] 0.2% | [6] -3.95%

COC(=O)c1cccc(=O)o1
inactive: [1] 2.55% | [2] 0.1% | [3] -18.4% | [4] -79% | [5] -1.2% | [6] 2.15%

CCOC(=O)C(C(=O)OCC)C(c1ccccc1)c1ccccc1OC (configuration not stated)
inactive: [1] 6.9% | [2] 12% | [3] 4.15% | [4] 17% | [5] 12.3% | [6] -9.55%

CC(C(=O)O)C(=O)NNc1ccccc1 (configuration not stated)
inactive: [1] 7.8% | [2] -17.9% | [3] -6.7% | [4] 8.4% | [5] -2.1% | [6] -16.4%

CCCCC(O)C(C)(C)C (configuration not stated)
inactive: [1] 1.5% | [2] -8.65% | [3] 3.55% | [4] 6.55% | [5] 9.65% | [6] 7.2%

NN1CCCC(O)C1 (configuration not stated)
inactive: [1] -0.15% | [2] -18.4% | [3] 4.75% | [4] 4.5% | [5] 5.1% | [6] 5.4%

C=C(CC(O)c1ccccc1)C(=O)Nc1ccccc1OC (configuration not stated)
inactive: [1] 25.9% | [2] 0.45% | [3] 13.3% | [4] 1.25% | [5] 6.3% | [6] 4.1%

COc1cc2c(cc1OC)C(=O)/C(=C/c1ccc([N+](=O)[O-])cc1)CC2
inactive: [1] -50.2% | [2] -56.5% | [3] -11.9% | [4] -38.2% | [5] -28% | [6] -33.9%

CC1=C(O)C(=O)C2C(=O)C1C(C)C2c1ccccc1 (configuration not stated)
inactive: [1] -5.45% | [2] 3.05% | [3] -32.2% | [4] -7.6% | [5] -11.6% | [6] -13.9%

CC(C)(Br)CS(=O)(=O)c1ccccc1
inactive: [1] 38.1% | [2] 5.85% | [3] 29.1% | [4] -20.2% | [5] 14.1% | [6] 29.5%

Cc1ccc(S(=O)(=O)OCC2CCC(COS(=O)(=O)c3ccc(C)cc3)O2)cc1 (configuration not stated)
inactive: [1] -4.9% | [2] -14.4% | [3] -4.85% | [4] 10.7% | [5] -0.35% | [6] -6.9%

Cc1nc2cccc([N+](=O)[O-])c2s1
inactive: [1] 15.2% | [2] 1.7% | [3] 28.4% | [4] 11.7% | [5] 17.4% | [6] 20.4%

O=S(O)CCCCCSSSCCCCCS(=O)O
inactive: [1] 8.2% | [2] 8.8% | [3] -2.8% | [4] -10.4% | [5] 9.05% | [6] 44.7%

CC(O)C12OC1CC1C3CC4OC45CC(O)CCC5(C)C3CCC12C (configuration not stated)
inactive: [1] 36.5% | [2] 20.6% | [3] 38.7% | [4] 31.1% | [5] 36.9% | [6] 9.1%

COc1ccc(OC)c(/C=C/c2ccc(NC(=O)Nc3ccccc3Cl)cc2)c1
inactive: [1] 10.8% | [2] 2.3% | [3] -7.9% | [4] -39.1% | [5] 1.2% | [6] 13.8%
